Assay results taken from PubChem BioAssay (NCATS).
Several values for one entry are separate records, joined by “and”; a condition that tells them apart may be missing. Identical values can stand only once. A number with no mark means an inactive call. Inconclusive results are not listed. Where a call stands in place of a potency, no number is given. Activity calls are given as the source filed them. The call rests on the fitted dose curve; in most records, active means well fitted curve in the direction sought with a large enough effect; inconclusive means small, poorly fitted or top-dose-only effect, or another doubt; inactive means no such curve, though single readings can be large; an effect the other way counts as inactive or inconclusive.

Columns and labels:
[1] = qHTS assay for cell viability of HEK293 cells (AID 743288); conditions: ATP luminescence (CellTiter-Glo), 18 h, hits give low values; further: nearly all actives have a fitted effect of over 50% in size
Summary of the method: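 Total intracellular ATP, measured with a luciferase-coupled reagent, indicates the number of viable HEK293 cells. Exposure to test chemicals lasts 18 h at 37 C in 1,536-well format at 2,000 cells/well.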

[2] = qHTS assay for cell viability of the p53RE-bla HCT-116 cell line (AID 743292); conditions: p53RE-bla HCT-116 viability, ATP luminescence, 16 h; series mostly up to 95 µM; further: nearly all actives have a fitted effect of over 55% in size
Summary of the method: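 Intracellular ATP of p53RE-bla HCT-116 cells measured by luciferase luminescence following 16 h compound incubation at 37 C; DMSO-only wells served as vehicle controls.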

[3] = qHTS assay for measurement of the activity of small molecule inhibitors on Zika virus induced Caspase-3 activity in human iPSC derived neural progenitor cells (hNPCs) (AID 1224857); conditions: hNPCs ZIKV-induced caspase-3/7, Caspase-Glo luminescence, 6 h; series mostly up to 45.7 µM; further: nearly all actives have a fitted effect of over 65% in size
Summary of the method: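 Human iPSC-derived neural progenitor cells pretreated 1 hr with compounds, then infected with Zika virus (2 FFU/cell) for 6 hours at 37 C. Caspase-3/7 measured by Caspase-Glo luminescence; % inhibition calculated from induction scaled to uninfected (0%) and infected (100%) wells.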

[4] = qHTS assay for measurement of the activity of small molecule inhibitors on Zika virus induced Caspase-3 activity in human astrocytoma cells (AID 1224859); conditions: SNB-19 ZIKV-induced caspase-3/7, luminescence, 6 h; series mostly up to 45.7 µM
Summary of the method: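 SNB-19 astrocytoma cells, 250/well, pretreated 1 h with compounds, then Zika virus at 2 FFU/cell for 6 h at 37 C; Caspase-Glo 3/7 luminescence after 30 min; percent inhibition normalised to uninfected and infected controls.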

[5] = P-glycoprotein substrates identified in KB-8-5-11 adenocarcinoma cell line, qHTS therapeutic library screen (AID 1346987); conditions: KB-8-5-11 (P-gp overexpressing) viability, CellTiter-Glo, 72 h; series mostly up to 44.5 µM; further: nearly all actives have a fitted effect of over 65% in size; further: potency means the concentration at half of the fitted maximal effect
Summary of the method: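 KB-8-5-11, a colchicine-selected P-gp-overexpressing KB-3-1 subline, was grown without colchicine for the assay. Cells were seeded at 500 cells/well, dosed in concentration-response and incubated 72 h at 37 degree C, 5% CO2. Viability was read by CellTiter-Glo luminescence.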

[6] = NS1 protein of Zika virus - qHTS assay to identify small molecule inhibitors in human HEK 293 cells (AID 1347053); conditions: HEK293 ZIKV MR766 infection, NS1 TR-FRET, 24 h; series mostly up to 46.1 µM; further: nearly all actives have a fitted effect of over 55% in size
Summary of the method: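 Inhibition of NS1 expression was scored in HEK 293 cells given compound 1 h ahead of MR766 virus (MOI = 0.5). Following 24 h at 37 C, two anti-NS1 antibodies generated a TR-FRET signal, scaled between uninfected and infected controls.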

[7] = qHTS of pediatric cancer cell lines to identify multiple opportunities for drug repurposing: Primary screen for TC32 cells (AID 1347089); conditions: TC32 Ewing sarcoma viability, CellTiter-Glo luminescence, 48 h; series mostly up to 45.8 µM; further: nearly all actives have a fitted effect of over 60% in size
Summary of the method: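 Luminescent ATP read-out (CellTiter-Glo) of metabolically active TC32 cells after 48 h exposure. Concentration-response curves came from 11-point (MIPE, 0.78 nM–46 µM) or 8-point (NPC, 0.59 nM–46 µM) primary titrations; follow-up used 11 points.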

[8] = qHTS Assay for Identifying Gametocytocidal Compounds (AID 743244);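 further: actives lower the fluorescent signal which means gametocytes are killed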; conditions: P. falciparum 3D7 stage III-V gametocytes, alamarBlue, 72 h; max response: hits give low values
Summary of the method: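 Stage III-V P. falciparum 3D7 gametocytes, 20,000 per well, were exposed to compounds for 72 h at 37C, 5% CO2. AlamarBlue was then added for 24 h and viability was read as fluorescence at Ex 525/Em 598 nm.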

| Structure (SMILES) | max response [1] | Potency [2] | Potency [3] | outcome [4] | Potency [5] | Potency [6] | Potency [7] | max response [8] |
| --- | --- | --- | --- | --- | --- | --- | --- | --- |
| OCc1c[nH]c2ccccc12 | 5.55% | inactive | inactive | inactive | inactive | inactive | inactive |  |
| Brc1ccccc1-c1ccccc1 | -7.8% | inactive | inactive | inactive | inactive | inactive | inactive | -19.3% |
| Nc1cccc2c(N)cccc12 | -10.7% and -9.55% | inactive | inactive | inactive | inactive | inactive |  |  |
| Cc1ncc(CO)c(CO)c1O | -15.6% | inactive | inactive | inactive | inactive | inactive | inactive | -15.9% |
| N#C/C(=C1/SC[C@@H](c2ccc(Cl)cc2Cl)S1)n1ccnc1 |  |  | inactive | inactive | inactive | inactive |  | 8.83% and -5.83% and 7.31% |
| CC(CCc1ccc2c(c1)OCO2)NN (configuration not stated) |  |  | inactive | inactive | inactive | inactive | inactive | 15.4% |
| O=P(O)(O)OCC(O)CO (configuration not stated) |  |  | inactive | inactive | inactive | inactive | inactive | 11.3% |
| C1=CC2C3C=CC(C3)C2C1 (configuration not stated) | -14.2% | inactive | inactive | inactive | inactive | inactive | inactive | -11.9% |
| CSc1ccc(/C=C2/C(C)=C(CC(=O)O)c3cc(F)ccc32)cc1 |  |  | inactive | inactive | inactive | inactive | inactive | -4.94% |
| CC(C)(C)C(=O)OCOC(=O)C1N2C(=O)CC2S(=O)(=O)C1(C)C (configuration not stated) |  |  | inactive | inactive | inactive | inactive | inactive | 0.683% |
| c1ccc2occc2c1 | -2.02% and -29.2% and -7.14% | inactive | inactive | inactive | inactive | inactive | inactive | -7.52% |
| O=C(CCCl)NCc1ccccc1 |  |  | inactive | inactive |  | inactive |  |  |
| CC(C)(C)CC(=O)OCC(=O)[C@@]1(O)CC[C@H]2[C@@H]3CCC4=CC(=O)C=C[C@]4(C)[C@H]3[C@@H](O)C[C@@]21C |  |  | inactive | inactive |  | inactive | inactive |  |
| O=C(O)c1ccccc1Nc1cc(Cl)ccc1C(=O)O |  |  | inactive | inactive | inactive |  | inactive |  |
| CCCC(=O)Nc1ccc(O)c(C(C)=O)c1 |  |  | inactive | inactive |  | inactive | inactive |  |
| CCOC(=O)Oc1ccc(CCNC(=O)[C@H](CCSC)NC(C)=O)cc1OC(=O)OCC |  |  | inactive | inactive |  | inactive |  |  |
| COc1ccc([C@@H]2Sc3ccccc3NC(=O)[C@@H]2O)cc1 |  |  | inactive | inactive |  | inactive |  |  |
| Cc1cccc(C)c1NC(=O)c1cc(S(N)(=O)=O)c(Cl)cc1O |  |  | inactive | inactive | inactive |  | inactive | 11.8% |
| O=C1NC2CCCCN2C12CCN(CCCN1c3ccccc3CCc3ccc(Cl)cc31)CC2 (configuration not stated) |  |  | inactive | inactive | 16.4 µM (active) |  | inactive |  |
| CCCCCOc1ccc(C2SC(=O)NC2=O)cc1OCC (configuration not stated) |  |  | inactive | inactive | inactive |  | inactive |  |
| CCCCC(O)/C=C(C)/C=C/C=C/C(=O)N1CCCC1=O (configuration not stated) |  |  | inactive | inactive | inactive |  | inactive |  |
